Inconclusive results are not listed. Calls of active or inactive are those of the source. Unless noted, the call rests on the fitted dose curve; in most records, active means well fitted curve in the direction sought with a large enough effect; inconclusive means small, poorly fitted or top-dose-only effect, or another doubt; inactive means no such curve, though single readings can be large; an effect the other way counts as inactive or inconclusive.
Experiments:
[1] = biological target: Rap guanine nucleotide exchange factor 3 (Homo sapiens) (UniProt O95398); experiment: Confirmatory qHTS for antagonist of cAMP-regulated guanine nucleotide exchange factor 3 (EPAC1) (AID 1645880); details: EPAC1 Rap1B-BODIPY-GDP exchange, fluorescence; activity, negative = inhibition: at 115 µM (top of the series); further: nearly all actives have a fitted effect of over 55% in size; further: potency means the concentration at half of the fitted maximal effect;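 on activity, negative = inhibition: plate controls were DMSO only for no effect and full effect of the ATA control for full effect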
Summary of the method: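 Nucleotide exchange uses 100 nM EPAC1, 250 nM RAP1B-BODIPY-GDP and 50 uM GDP, with compounds in a concentration-titration series. After 5 min at room temperature, fluorescence (480 nm ex/540 nm em) is read every 5 min for 30 min. Data are normalized to control ATA and DMSO.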

[2] = biological target: Rap guanine nucleotide exchange factor 3 (Homo sapiens) (UniProt O95398); experiment: Confirmatory qHTS for agonist of cAMP-regulated guanine nucleotide exchange factor 3 (EPAC1) (AID 1645881); further: nearly all actives have a fitted effect of over 75% in size; further: potency means the concentration at half of the fitted maximal effect;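 on activation: EPAC1 catalysed release of BODIPY-GDP from Rap1B seen as fluorescence loss; 100% = effect of cAMP agonist control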
[3] = biological target: Rap guanine nucleotide exchange factor 4 (Homo sapiens) (UniProt Q8WZA2); experiment: Confirmatory qHTS for agonist of cAMP-regulated guanine nucleotide exchange factor 4 (EPAC2) (AID 1645884);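 further: nucleotide exchange releases bodipy-GDP from Rap1 and this lowers its fluorescence; nearly all actives have a fitted effect of over 65% in size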; further: potency means the concentration at half of the fitted maximal effect
[4] = biological target: Rap guanine nucleotide exchange factor 4 (Homo sapiens) (UniProt Q8WZA2); experiment: Confirmatory qHTS for antagonist of cAMP-regulated guanine nucleotide exchange factor 4 (EPAC2) (AID 1645885); further: nearly all actives have a fitted effect of over 25% in size; further: potency means the concentration at half of the fitted maximal effect
[5] = biological target: Rap guanine nucleotide exchange factor 3 (Homo sapiens) (UniProt O95398); experiment: Counterscreen qHTS for agonist of cAMP-regulated guanine nucleotide exchange factor 3 (EPAC1) (AID 1645889); further: nearly all actives have a fitted effect of over 40% in size; further: potency means the concentration at half of the fitted maximal effect; on activation: % of control where 0% means no effect
Summary of the method: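 Rap1B-BODIPY-GDP 250 nM + GDP 50 uM; cpds 7-pt, final 9.74 nM–152 uM (activator mode) or from 7.32 nM upwards (inhibitor mode); RT; FI 480/540 nm at 5 and 30 min, then ± cAMP, reread.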

[6] = biological target: Cytochrome P450 1A2 (Homo sapiens) (UniProt P05177); experiment: p450-cyp1a2 (AID 410; calls by dose curve; further: potency means the concentration at half of the fitted maximal effect)
Summary of the method: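 Luminescent readout of luciferin formed from Luciferin-ME by human CYP1A2; data normalized against complete inhibition by 57 uM furafylline. Enzyme 20nM, substrate 100uM at Km, 100mM KPO4 buffer, 60 min reaction at room temperature.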

[7] = biological target: Mitogen-activated protein kinase 10 (Mus musculus) (UniProt Q61831); experiment: JNK3 AlphaScreen Assay (AID 530; active means well fitted curve in either direction with a large enough effect, not every such curve was filed as active;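 further: kinase came from lysate of stimulated human HepG2 cells; signal reports phosphorylation of biotinylated GST-cJun 1-79 at Ser73 with 10 µM ATP; on the % scale 0 is the no-effect control and ±100 the full control effect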)
Summary of the method: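 Compound titrations were preincubated 15 minutes at room temperature with substrate, antibody and pre-activated JNK3-containing HepG2 lysate. Reactions were started with 10 uM ATP and stopped with EDTA-containing bead buffer for AlphaScreen detection.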

[8] = biological target: Cytochrome P450 2C9 (Homo sapiens) (UniProt P11712); experiment: qHTS Assay for Inhibitors and Substrates of Cytochrome P450 2C9 (AID 883); further: potency means the concentration at half of the fitted maximal effect; nearly all actives have a fitted effect of over 60% in size
Summary of the method: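 Inhibition of CYP2C9 is scored as loss of luminescence, with 57uM sulphaphenazole defining 100% inhibition. Substrate Luciferin-H is used at 100uM, equal to its KM; enzyme at 10nM in 25mM KPO4, 60 min at 37C with NADPH regeneration.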

[9] = biological target: Cytochrome P450 3A4 (Homo sapiens) (UniProt P08684); experiment: qHTS Assay for Inhibitors and Substrates of Cytochrome P450 3A4 (AID 884); further: potency means the concentration at half of the fitted maximal effect; nearly all actives have a fitted effect of over 50% in size
Summary of the method: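 20 nM human CYP3A4 with 25 uM Luciferin-PPXE (at KM) in 200 mM KPO4, preincubated 10 min with compound; NADPH regeneration started a 60 min RT reaction. Luciferin detected by luminescence, normalized to 57 uM ketoconazole as full inhibition.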

[10] = biological target: Cytochrome P450 3A4 (Homo sapiens) (UniProt P08684); experiment: qHTS Assay for Activators of Cytochrome P450 3A4 (AID 885); further: nearly all actives have a fitted effect of over 65% in size
Summary of the method: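 Steps: enzyme/substrate mix dispensed; compound added, 10 min RT; NADPH regeneration solution added, 60 min RT; luciferin detection buffer stops reaction; 20 min later luminescence measured.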

[11] = biological target: Cytochrome P450 2C19 (Homo sapiens) (UniProt P33261); experiment: qHTS Assay for Inhibitors and Substrates of Cytochrome P450 2C19 (AID 899); further: potency means the concentration at half of the fitted maximal effect; nearly all actives have a fitted effect of over 60% in size
Summary of the method: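 5nM enzyme + 10uM Luciferin-H EGE (=KM), 50mM KPO4; cpd pin-transferred, 10 min 37C; NADPH regen, 60 min 37C; stopped w/ luciferin detection reagent, 20 min; luminescence. Normalized to 57uM ketoconazole (AC100).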

[12] = biological target: Tumor susceptibility gene 101 protein (Homo sapiens) (UniProt Q99816); experiment: qHTS Assay for Iinhibitors of HIV-1 Budding by Blocking the Interaction of PTAP/TSG101: Hit Validation (AID 651600); further: potency means the concentration at half of the fitted maximal effect; nearly all actives have a fitted effect of over 70% in size
Summary of the method: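 FITC-PTAP peptide (50 nM final) binding to Tsg101 binding domain (10 uM final) was measured by polarization after 20 min at r.t. with compounds, in 10 mM HEPES pH 7.5 buffer with 0.15 M NaCl and 0.01% Tween 20.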

[13] = biological target: Lysosomal acid glucosylceramidase (Homo sapiens) (UniProt P04062); experiment: Glucocerebrosidase-p2 (AID 348; in the data active means potency below about 10 µM; further: potency means the concentration at half of the fitted maximal effect); details: purified GBA, blue fluorogenic substrate, 40 min
Summary of the method: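 Compounds titrated from 0.6 nM upwards against 0.2 nM enzyme in pH 5.9 citric acid/KH2PO4, taurocholate, tween-20; blue fluorogenic substrate 80 uM, 40 min room temperature, stopped and read Ex 365/Em 440 for AC50.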

[14] = AP1 Signaling Pathway (AID 357; active means well fitted curve in either direction with a large enough effect, not every such curve was filed as active;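 further: ME-180 reporter cells stimulated with EGF at its EC50 level; on the % scale 0 is the no-effect control and ±100 the full control effect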); details: ME-180 AP-1-bla reporter, EGF-induced, beta-lactamase ratio, 5 h; at 7.69 µM (top of the series) unless noted
Summary of the method: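 AP-1-bla ME-180 cells, Opti-MEM + 0.5% dialyzed FBS, plated overnight 37 °C. Cpd titration + EC50 EGF, 5 h 37 °C. CCF4 2.5 h RT; ex 405, em 460/530 ratio → %activity, AC50.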

[15] = NFAT Signaling Pathway (AID 444; active means well fitted curve in either direction with a large enough effect, not every such curve was filed as active;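 further: carbachol stimulus at about its EC50 of 1 µM final; on the % scale 0 is the no-effect control and ±100 the full control effect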); details: Jurkat NFAT-bla M1, carbachol, beta-lactamase ratio, 5 h; at 7.69 µM (top of the series) unless noted
Summary of the method: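 Read-out: CCF4 FRET ratio (460 nm/530 nm) after 1 h RT dye loading, used for %activity and AC50 from titration series. Cells: Jurkat NFAT-β-lactamase/M1 line, treated with compound plus 1 uM carbachol for 5 h, 37 °C.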

[16] = Stat Signaling Pathway (AID 446; active means well fitted curve in either direction with a large enough effect, not every such curve was filed as active;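 further: ME-180 cervical cancer cells given 40 pM IL-6 alongside compound; SIE-controlled beta-lactamase reporter measured as 460/530 nm FRET emission ratio; on the % scale 0 is the no-effect control and ±100 the full control effect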)
Summary of the method: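 Screening format detects activators and inhibitors alike: ME-180 SIE-bla cells stimulated at 40 pM IL-6 for 5 hrs with compound, then dual-emission beta-lactamase read at 405 nm excitation.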

[17] = biological target: Glucocorticoid receptor (Homo sapiens) (UniProt P04150); experiment: GR-EFC Redistribution (AID 451; calls by dose curve; further: potency means the concentration at half of the fitted maximal effect); details: CHO-K1 GR-EFC translocation, beta-gal luminescence, 2 h
Summary of the method: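 Translocation of GR-ED fusion to nuclear EA restores b-gal, read by luminescence after 1 h room-temperature detection. Engineered CHO-K1 biosensor cells, 1,000/well, exposed 2 h at 37 C to titrations up to 46 uM final.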

[18] = biological target: 3',5'-cyclic-AMP phosphodiesterase 4B (Homo sapiens) (UniProt Q07343); experiment: qHTS Assay for Inhibitors of PDE-IV (AID 607; active means well fitted activation curve with a large enough effect in the main read-out, with a control signal flat, not every such curve was filed as active; further: % of control where 0% means no effect)
Summary of the method: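 The readout is membrane depolarisation from a cAMP-sensing CNG channel, detected with a potential dye at ex 535/em 590. Cells were HEK293-derived (endogenous PDE-IV) at 1000 cells/well, titrated up to 22.9 uM final.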

[19] = biological target: Dual specificity protein kinase CLK4 (Homo sapiens) (UniProt Q9HAZ1); experiment: qHTS Assay for Inhibitors of CDC-like Kinase 4 (ADP-FP Assay) (AID 1795);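 further: recombinant human CLK4 phosphorylating RS repeat peptide at 1 µM ATP; on the % scale 0 is the no-effect control and ±100 the full control effect; nearly all actives have a fitted effect of over 60% in size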
Summary of the method: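 Kinase activity was measured as ADP production using Transcreener orange tracer (4 nM) and ADP antibody (1 ug/mL) fluorescence polarization, with ADP calculated from a calibration curve. The 1 h reaction contained 6.25 nM Clk4, 1 uM ATP and 100 uM RS peptide at pH 7.5 with Mg2+.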

[20] = biological target: Ubiquitin carboxyl-terminal hydrolase 1 (Homo sapiens) (UniProt O94782); experiment: Inhibitors of USP1/UAF1: Pilot qHTS (AID 504865);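 further: rhodamine fluorescence freed from ubiquitin-rhodamine substrate followed over time; top concentration of the series differs between compounds; on the % scale 0 is the no-effect control and ±100 the full control effect; nearly all actives have a fitted effect of over 35% in size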
Summary of the method: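 Deubiquitinase activity followed as kinetic rhodamine fluorescence release from 150 nM Ub-Rho. 1 nM USP1/UAF1 with compound, after 15 min room-temperature preincubation, in HEPES pH 7.8 buffer containing TCEP, EDTA, BSA and Tween-20.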

[21] = biological target: Glucocorticoid receptor (Homo sapiens) (UniProt P04150); experiment: GR-GFP Redistribution (AID 450;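 active means compounds whose dose series gives a full or clear partial fitted curve of increased nuclear translocation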; further: potency means the concentration at half of the fitted maximal effect); details: U2OS GR-GFP nuclear translocation, laser cytometry, 2 h
[22] = biological target: Cytochrome P450 2D6 (Homo sapiens) (UniProt P10635); experiment: qHTS Assay for Inhibitors and Substrates of Cytochrome P450 2D6 (AID 891); further: potency means the concentration at half of the fitted maximal effect; nearly all actives have a fitted effect of over 60% in size
Summary of the method: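 Human CYP2D6 (5 nM) with 30 uM Luciferin-ME EGE (at Km) in 100 mM KPO4, compound preincubated 10 min, then NADPH regeneration system for 60 min at room temperature. Luciferin read by luminescence; normalized to 1.43 uM quinidine.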

[23] = biological target: Dual specificity protein kinase CLK4 (Homo sapiens) (UniProt Q9HAZ1); experiment: qHTS Assay for Inhibitors of CDC-like Kinase 4 (ADP-Glo Assay) (AID 1771); further: potency means the concentration at half of the fitted maximal effect; nearly all actives have a fitted effect of over 70% in size
Summary of the method: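 Luminescence from ADP-Glo reports ADP produced by 25 nM Clk4 acting on 100 uM RS repeat peptide with 1 uM ATP over 1 hr at room temperature; residual ATP is depleted before ADP is converted to ATP for detection.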

Sequence of Cytochrome P450 3A4 (Homo sapiens) (P08684 whole entry, looked up): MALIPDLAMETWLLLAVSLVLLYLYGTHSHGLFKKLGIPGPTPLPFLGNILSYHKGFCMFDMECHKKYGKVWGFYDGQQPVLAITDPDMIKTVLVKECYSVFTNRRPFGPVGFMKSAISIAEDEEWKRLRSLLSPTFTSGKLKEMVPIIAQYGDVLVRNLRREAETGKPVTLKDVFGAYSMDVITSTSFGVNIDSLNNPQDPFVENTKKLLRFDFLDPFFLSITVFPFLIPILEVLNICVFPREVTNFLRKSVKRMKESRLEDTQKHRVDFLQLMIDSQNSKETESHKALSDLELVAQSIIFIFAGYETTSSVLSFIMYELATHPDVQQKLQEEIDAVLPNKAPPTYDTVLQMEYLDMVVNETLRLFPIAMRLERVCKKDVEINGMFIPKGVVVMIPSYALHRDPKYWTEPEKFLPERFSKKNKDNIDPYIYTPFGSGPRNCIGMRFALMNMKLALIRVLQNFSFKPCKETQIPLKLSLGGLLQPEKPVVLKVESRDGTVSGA
Sequence of Glucocorticoid receptor (Homo sapiens) (P04150 whole entry, looked up, the tested form may be a part): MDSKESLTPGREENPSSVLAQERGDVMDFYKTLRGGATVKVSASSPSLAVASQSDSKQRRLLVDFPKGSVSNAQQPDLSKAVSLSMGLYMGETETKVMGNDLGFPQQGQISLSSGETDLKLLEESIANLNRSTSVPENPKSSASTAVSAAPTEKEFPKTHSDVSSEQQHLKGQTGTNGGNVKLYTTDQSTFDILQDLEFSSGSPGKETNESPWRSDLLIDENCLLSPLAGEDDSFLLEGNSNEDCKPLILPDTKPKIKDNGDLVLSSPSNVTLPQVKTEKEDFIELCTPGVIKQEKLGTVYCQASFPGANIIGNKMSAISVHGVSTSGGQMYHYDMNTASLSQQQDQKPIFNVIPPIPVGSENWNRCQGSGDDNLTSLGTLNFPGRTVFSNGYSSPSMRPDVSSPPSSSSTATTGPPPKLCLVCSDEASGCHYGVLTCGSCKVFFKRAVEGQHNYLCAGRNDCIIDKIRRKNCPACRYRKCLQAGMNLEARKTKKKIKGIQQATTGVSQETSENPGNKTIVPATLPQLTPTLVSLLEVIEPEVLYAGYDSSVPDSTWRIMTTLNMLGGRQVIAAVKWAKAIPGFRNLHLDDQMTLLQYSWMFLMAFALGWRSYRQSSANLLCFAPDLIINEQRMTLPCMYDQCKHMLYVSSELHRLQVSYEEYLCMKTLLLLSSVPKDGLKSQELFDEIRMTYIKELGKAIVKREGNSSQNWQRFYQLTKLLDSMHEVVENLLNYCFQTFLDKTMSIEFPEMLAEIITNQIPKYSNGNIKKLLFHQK
Sequence of Dual specificity protein kinase CLK4 (Homo sapiens) (Q9HAZ1 whole entry, looked up): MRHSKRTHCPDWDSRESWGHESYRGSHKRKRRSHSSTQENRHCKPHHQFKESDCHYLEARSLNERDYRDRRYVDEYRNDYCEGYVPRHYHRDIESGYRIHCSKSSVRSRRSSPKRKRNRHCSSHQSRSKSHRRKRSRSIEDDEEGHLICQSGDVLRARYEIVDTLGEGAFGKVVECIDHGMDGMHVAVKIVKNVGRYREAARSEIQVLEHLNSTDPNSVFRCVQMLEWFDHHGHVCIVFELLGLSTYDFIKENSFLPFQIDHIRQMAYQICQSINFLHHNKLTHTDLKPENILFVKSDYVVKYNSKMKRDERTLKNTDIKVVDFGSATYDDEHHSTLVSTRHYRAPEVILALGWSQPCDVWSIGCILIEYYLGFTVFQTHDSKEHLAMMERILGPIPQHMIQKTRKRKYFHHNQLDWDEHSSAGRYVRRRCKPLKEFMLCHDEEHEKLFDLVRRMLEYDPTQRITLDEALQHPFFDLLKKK
Sequence of Rap guanine nucleotide exchange factor 3 (Homo sapiens) (O95398 whole entry, looked up): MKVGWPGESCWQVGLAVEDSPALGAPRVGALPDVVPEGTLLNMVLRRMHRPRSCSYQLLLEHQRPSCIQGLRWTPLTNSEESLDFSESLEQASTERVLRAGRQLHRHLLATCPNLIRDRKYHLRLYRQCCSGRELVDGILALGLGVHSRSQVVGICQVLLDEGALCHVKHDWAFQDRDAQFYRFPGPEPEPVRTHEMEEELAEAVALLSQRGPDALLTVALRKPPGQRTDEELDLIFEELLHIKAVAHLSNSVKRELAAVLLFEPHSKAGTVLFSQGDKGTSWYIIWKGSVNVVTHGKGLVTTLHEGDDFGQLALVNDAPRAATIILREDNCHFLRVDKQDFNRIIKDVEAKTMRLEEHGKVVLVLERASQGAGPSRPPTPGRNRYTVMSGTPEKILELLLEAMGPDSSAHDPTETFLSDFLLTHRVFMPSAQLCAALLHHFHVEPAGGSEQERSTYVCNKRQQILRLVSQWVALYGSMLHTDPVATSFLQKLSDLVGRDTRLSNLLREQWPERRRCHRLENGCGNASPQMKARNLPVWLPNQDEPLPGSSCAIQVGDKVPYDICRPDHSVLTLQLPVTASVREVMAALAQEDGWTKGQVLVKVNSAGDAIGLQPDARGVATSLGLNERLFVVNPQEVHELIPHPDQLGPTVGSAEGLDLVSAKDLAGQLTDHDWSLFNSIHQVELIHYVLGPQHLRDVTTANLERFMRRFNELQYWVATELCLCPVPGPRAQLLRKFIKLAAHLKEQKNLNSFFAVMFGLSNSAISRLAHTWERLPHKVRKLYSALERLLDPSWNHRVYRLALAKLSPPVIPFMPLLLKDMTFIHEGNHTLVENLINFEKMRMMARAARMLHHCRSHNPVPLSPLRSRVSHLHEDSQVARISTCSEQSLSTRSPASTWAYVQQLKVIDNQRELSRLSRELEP
Sequence of Cytochrome P450 2C19 (Homo sapiens) (P33261 whole entry, looked up): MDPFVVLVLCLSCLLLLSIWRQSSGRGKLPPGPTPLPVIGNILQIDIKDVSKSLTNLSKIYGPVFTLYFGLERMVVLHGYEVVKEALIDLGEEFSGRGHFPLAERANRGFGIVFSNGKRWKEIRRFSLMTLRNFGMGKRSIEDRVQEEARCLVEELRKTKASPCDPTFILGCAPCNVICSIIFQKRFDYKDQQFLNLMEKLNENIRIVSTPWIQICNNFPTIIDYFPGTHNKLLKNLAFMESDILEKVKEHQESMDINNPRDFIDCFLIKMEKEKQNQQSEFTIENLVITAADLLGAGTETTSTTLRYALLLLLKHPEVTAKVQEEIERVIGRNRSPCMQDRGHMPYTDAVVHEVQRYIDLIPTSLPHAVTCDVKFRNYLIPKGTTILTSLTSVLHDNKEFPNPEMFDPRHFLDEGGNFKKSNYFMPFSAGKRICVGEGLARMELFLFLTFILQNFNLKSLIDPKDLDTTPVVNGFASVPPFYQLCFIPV
Sequence of Rap guanine nucleotide exchange factor 4 (Homo sapiens) (Q8WZA2 whole entry, looked up): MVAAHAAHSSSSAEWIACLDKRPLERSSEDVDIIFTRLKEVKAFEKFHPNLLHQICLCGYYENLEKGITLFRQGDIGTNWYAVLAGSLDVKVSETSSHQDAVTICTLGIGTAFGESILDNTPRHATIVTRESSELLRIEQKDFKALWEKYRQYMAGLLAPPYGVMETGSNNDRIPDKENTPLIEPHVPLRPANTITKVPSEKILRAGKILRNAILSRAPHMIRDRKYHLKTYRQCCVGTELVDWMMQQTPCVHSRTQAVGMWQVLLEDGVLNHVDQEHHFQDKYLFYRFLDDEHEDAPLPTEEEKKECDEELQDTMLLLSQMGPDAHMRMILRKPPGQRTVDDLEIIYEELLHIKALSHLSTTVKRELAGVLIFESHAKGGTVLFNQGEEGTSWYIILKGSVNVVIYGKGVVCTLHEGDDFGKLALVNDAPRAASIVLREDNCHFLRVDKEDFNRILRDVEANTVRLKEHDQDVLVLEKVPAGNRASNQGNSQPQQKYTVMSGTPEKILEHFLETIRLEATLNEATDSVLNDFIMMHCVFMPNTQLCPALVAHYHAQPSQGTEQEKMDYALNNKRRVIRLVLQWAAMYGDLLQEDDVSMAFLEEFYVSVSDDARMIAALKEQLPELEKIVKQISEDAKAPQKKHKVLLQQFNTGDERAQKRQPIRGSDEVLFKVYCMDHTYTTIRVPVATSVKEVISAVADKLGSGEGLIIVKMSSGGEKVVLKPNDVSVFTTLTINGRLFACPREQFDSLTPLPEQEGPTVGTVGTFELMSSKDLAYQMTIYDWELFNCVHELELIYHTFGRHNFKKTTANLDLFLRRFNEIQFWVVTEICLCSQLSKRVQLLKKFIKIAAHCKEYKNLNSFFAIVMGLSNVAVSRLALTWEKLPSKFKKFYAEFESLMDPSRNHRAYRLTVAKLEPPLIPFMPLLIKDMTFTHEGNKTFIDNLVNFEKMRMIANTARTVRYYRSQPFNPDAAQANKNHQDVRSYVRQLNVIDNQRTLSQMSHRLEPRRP
Sequence of Cytochrome P450 1A2 (Homo sapiens) (P05177 whole entry, looked up): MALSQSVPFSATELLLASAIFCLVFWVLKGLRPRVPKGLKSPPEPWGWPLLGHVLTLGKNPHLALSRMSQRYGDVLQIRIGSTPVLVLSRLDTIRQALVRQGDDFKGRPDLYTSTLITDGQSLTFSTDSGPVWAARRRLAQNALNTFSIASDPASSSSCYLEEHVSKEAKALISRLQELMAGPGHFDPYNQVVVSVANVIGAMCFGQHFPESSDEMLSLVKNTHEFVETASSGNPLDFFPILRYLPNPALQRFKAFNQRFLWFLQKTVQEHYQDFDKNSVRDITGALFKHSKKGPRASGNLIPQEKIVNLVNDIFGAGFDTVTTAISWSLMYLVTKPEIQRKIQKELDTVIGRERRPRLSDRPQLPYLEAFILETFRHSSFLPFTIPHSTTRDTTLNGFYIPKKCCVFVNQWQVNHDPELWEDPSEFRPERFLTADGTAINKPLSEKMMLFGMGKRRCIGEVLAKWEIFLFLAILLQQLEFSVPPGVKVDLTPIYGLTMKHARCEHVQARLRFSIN

CSc1ccc(C2C(C(=O)c3ccco3)=C(O)C(=O)N2c2nnc(SC)s2)cc1 (configuration not stated)
active: Potency [1] 33.8 µM | Potency [4] 19 µM
inactive: Potency [2] | Potency [3] | Potency [5]

CC(C)=CCc1c(O)cc(O)c2c1O[C@H](c1ccccc1)CC2=O
active: Potency [6] 0.316 µM | Potency [8] 3.16 µM | Potency [9] 12.6 µM | Potency [11] 1 µM | Potency [4] 39.3 µM
inactive: Potency [7] | outcome [10] | Potency [1] | Potency [2] | Potency [3]

COc1ccc(S(=O)(=O)Nc2c(C)nn(C)c2C)cc1Br
inactive: Potency [1] | Potency [2] | Potency [3] | Potency [4] | Potency [5]

O=C1c2cccc3c(O)ccc(c23)C(=O)N1Cc1ccccc1
inactive: Potency [1]
active: Potency [12] 2.59 µM | Potency [2] 89.1 µM | Potency [3] 100 µM | Potency [4] 75.7 µM | Potency [5] 39.8 µM

COc1cccc(Cn2c(=O)c(CCc3ccccc3)nc3cnc(N4CCN(C)CC4)nc32)c1
active: Potency [6] 15.8 µM | Potency [11] 7.94 µM
inactive: Potency [13] > 11.4 µM | activity change, negative = inhibition [14] -3.73% | activity change, negative = inhibition [15] 8.33% | outcome [16] | Potency [17] > 46 µM | Potency [7] | Potency [18] | outcome [10] | Potency [19] | Potency [20] | Potency [1] | Potency [2] | Potency [3] | Potency [4]

CCNc1ccc2noc3c2c1C(=O)c1ccccc1-3
active: Potency [12] 3.26 µM | Potency [2] 100 µM | Potency [3] 100 µM | Potency [4] 16.9 µM | Potency [5] 22.4 µM
inactive: Potency [1]

COc1ccc2[nH]cc(CCNc3ncnc4ccc(-c5ccccc5OC)cc34)c2c1
active: Potency [6] 7.94 µM | Potency [8] 0.251 µM | Potency [22] 3.98 µM | Potency [11] 2 µM | Potency [23] 25.1 µM
inactive: Potency [13] > 11.4 µM | activity change, negative = inhibition [14] -28.6% | activity change, negative = inhibition [15] 20.2% | outcome [16] | Potency [21] > 46 µM | Potency [17] > 46 µM | Potency [18] | outcome [10] | Potency [19] | Potency [20] | Potency [1] | Potency [2] | Potency [3] | Potency [4]

Reference: PubChem BioAssay (NCATS)
